Shown are actives, neighbours in structure and some others; about 7.3% of the full set was active somewhere.
KinaseGlo FLuc – counter-screen: inhibitors of Kinase-Glo firefly luciferase; Potency, µM (highest dose often 38.3 µM), without a hit: top-dose activity change, negative = inhibition, most hits filed as inhibitors; Kinase-Glo luciferase, ATP luminescence, 8 min; Q27757; 200,000 tested, 0.28% active; note: % is set by controls: 0 for no effect and ±100 for the full control effect; nearly all actives have a fitted effect of over 60% in size
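Substrate mix (final 50 mM imidazole pH 7.2, 50 mM KCl, 7 mM MgCl2, 10 uM ATP, 0.01% Tween 20, 0.05% BSA) plus pin-tool compound, then Kinase-Glo detection mix; 8 min ambient, luminescence read.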
ELG1 genotox – genotoxicity induction in ELG1-luciferase HEK293T cells | HEK293T ELG1-luciferase reporter, luminescence, 16 h | Potency, µM (highest dose often 46 µM), for inactives: at the top dose activity change, positive = activation, most hits filed as activators | 330,000 tested, 1.3% active | AID 504466; note: % of control where 0% means no effect; nearly all actives have a fitted effect of over 60% in size
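HEK293T cells expressing luciferase-tagged ELG1 were treated with compound or DMSO for 16 hr at 37°C. Luciferase activity was then read after 30 min with ONE-Glo at room temperature; rising signal flags genetic stress.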
NPC1 promoter act – activates the NPC1 promoter | Huh7 NPC1 promoter luciferase reporter, 24 h | Potency, µM (doses to about 9.22 µM), for inactives: at the top dose activation, actives largely listed as activators | 320,000 tested, 2.4% active; note: % of control where 0% means no effect; nearly all actives have a fitted effect of over 60% in size
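Readout is luciferase luminescence, reflecting NPC1 promoter activation in stably transfected Huh7 cells after 24 h compound exposure at 37 °C in reduced-serum medium with 10% FBS.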
SMN2 splice up – increases expression of the SMN2 splice variant | AID 1458 | 210,000 tested, 2.8% active | Potency, µM (titrated, usually from 46.1 µM), inactives show at the top dose activity change, positive = activation, actives largely listed as activators | HEK293 SMN2-luciferase splicing reporter, luminescence, 30-36 h; note: % of control where 0% means no effect; nearly all actives have a fitted effect of over 55% in size
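qHTS luciferase splicing reporter: luminescence rises when SMN2 exon 7 is included in transfected HEK293 cells. Compound exposure lasted 30-36 h at 37C, with 4.5 mM final sodium butyrate as control, followed by a ONE-Glo read.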
FLuc counter – counter-screen for miR-21 project: firefly luciferase inhibitors or activators | P08659 | purified FLuc, Km substrates, luminescence inhibition | Potency, µM (highest dose often 57.5 µM), for inactives: at the highest dose activity change, negative = inhibition, most hits filed as inhibitors | 360,000 tested, 6.9% active;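 note: plate controls were vehicle for no effect and reference inhibitor for full effect; nearly all actives have a fitted effect of over 55% in size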
Target sequence (P08659 whole entry, looked up): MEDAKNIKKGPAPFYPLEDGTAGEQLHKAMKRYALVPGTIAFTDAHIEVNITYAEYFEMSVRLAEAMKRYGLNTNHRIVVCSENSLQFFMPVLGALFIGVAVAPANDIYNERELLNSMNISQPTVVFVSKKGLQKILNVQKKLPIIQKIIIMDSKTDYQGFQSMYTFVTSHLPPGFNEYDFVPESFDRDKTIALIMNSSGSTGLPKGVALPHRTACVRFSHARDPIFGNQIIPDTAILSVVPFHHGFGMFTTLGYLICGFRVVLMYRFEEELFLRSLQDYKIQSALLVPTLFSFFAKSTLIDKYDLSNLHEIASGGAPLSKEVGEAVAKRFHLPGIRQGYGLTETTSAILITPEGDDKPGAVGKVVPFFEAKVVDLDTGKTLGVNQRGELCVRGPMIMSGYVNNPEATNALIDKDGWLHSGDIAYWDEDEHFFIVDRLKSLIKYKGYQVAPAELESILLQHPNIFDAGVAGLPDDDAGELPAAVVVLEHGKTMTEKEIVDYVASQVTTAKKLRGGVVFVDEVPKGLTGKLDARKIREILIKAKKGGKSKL
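Biochemical qHTS of compounds, final roughly 60 µM downward over six points, against 10 nM purified firefly luciferase using Km concentrations of substrates (10 uM D-luciferin, 10 uM ATP) in Tris acetate pH 7.5 buffer; luminescence output.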
Rab9 prom act – Rab9 promoter activation; AID 485297; 320,000 tested, 2.8% active; Potency, µM (highest dose often 9.22 µM), for the others: at the highest dose activation, negative = inhibition, hits mostly activators; Huh7 Rab9 promoter-luciferase reporter, luminescence, 24 h; note: % of control where 0% means no effect; nearly all actives have a fitted effect of over 60% in size
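Luciferase signal after 10 min detection reagent at ambient indicates Rab9 promoter upregulation; stably transfected Huh7 cells were treated 24 h with compound in DMSO at 37 °C, 5% CO2.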
An asterisk follows results filed as active; u = inconclusive; x = no result shown; [ ] = dose if it differs, or a comment. Calls come from the whole dose curve; as a rule, active = well fitted curve in the direction sought with a large enough effect; inconclusive = small, poorly fitted or top-dose-only effect, or another doubt; inactive = no such curve, though single readings can be large; an effect the other way counts as inactive or inconclusive. Potency is the fitted concentration of half-maximal effect.

SMILES	KinaseGlo FLuc	ELG1 genotox	NPC1 promoter act	SMN2 splice up	FLuc counter	Rab9 prom act
COc1ccccc1NC(=O)C1CCN(c2cnccn2)CC1	x	x	x	7%	-2%	x
CCN(CC)c1ccc(/C=C/C(=O)C2C(=O)C=C(C)OC2=O)cc1 (stereo not drawn)	u	u	1.6µM*	u	8.5µM*	2.8µM*
COc1ccc(-c2cc(C(=O)O)c3sc(N4CCCCC4)nc3n2)cc1OC	0%	1%	1%	4%[1.84 µM]	4.8µM*	10%
O=C(Nc1ccc(OC(F)(F)F)cc1)c1cccc(-n2cnnn2)c1	x	-1%	-2%	x	0%	-7%
CN(CCO)c1c2c(nc3cc(-c4cccc(F)c4)nn13)CCCC2	3%	u	3.5µM*	23%	24µM*	3.5µM*
COc1ccc(NC(=O)c2cc(-c3ccc(C)o3)nc3ccccc23)cc1OC	6.3µM*	4%	19%	-23%	0.95µM*	u
CC(=O)N1c2ccc(S(=O)(=O)NCc3ccc(Cl)cc3)cc2CC1C (stereo not drawn)	x	x	x	x	-11%	x
NCCC1([N+](=O)[O-])CCNCC1	-6%[7.66 µM]	x	x	-3%[9.22 µM]	x	x
CCOc1ccc(N/C(C)=C/C(=O)c2ccc(C)o2)cc1	-4%	u	u	-7%	6µM*	u
O=C(NC(=S)Nc1ccccc1C(=O)O)c1ccc2ccccc2c1	x	2%	-1%	x	u	14%
Fc1ccc(-c2nnc(Cc3nnc(-c4ccc(F)cc4)o3)o2)cc1	10%	-1%	-2%	-5%	-1%	0%
O=C(O)c1cc(N/N=C/C=C/c2ccccc2)ccc1Cl	2%	9.2µM*	0.4µM*	10µM*	7.6µM*	0.35µM*
NS(=O)(=O)c1ccc2nc(NC(=O)c3ccncc3)sc2c1	x	12%	18%	x	6.7µM*	23%
Cc1cc(=O)[nH]c2nnc(SCCC(C)C)n12	x	x	x	x	-19%	x
Cc1ccc(/C(N)=N/OC(=O)Cc2cccs2)cc1	-4%	u	u	1%	9.5µM*	u
CCn1nnnc1SCC(=O)Nc1ccc(OC)cc1	2%	9%	7%	26%	-3%	5%
Cc1ncoc1C(=O)Nc1ncc([N+](=O)[O-])s1	11µM*	u	0.71µM*	4.5µM*	6.7µM*	0.32µM*
CN(C)c1ccc(-n2cc3c(=O)n(C)c(=O)n(C)c3c2)cc1	-4%	u	u	-8%	17µM*	u
COc1ccc2cc(CNc3ccc(OC)c(OC)c3)c(=O)n(CC(=O)Nc3ccc(C)cc3)c2c1	x	x	x	x	3%	x
O=c1oc(/C=C/c2ccc([N+](=O)[O-])s2)nc2ccccc12	x	u	u	x	u	24%
Cc1nc2ccccc2c(=O)n1/N=C/c1cccs1	-1%	1%	12%	8%	-17%	u
CC1=NC(=O)C(N=Nc2ccccc2C(=O)O)N1c1ccccc1 (stereo not drawn)	2%	-7%	7%	12%	15µM*	26%
Cc1ccc(NC(=O)Nc2ccccc2)cc1[N+](=O)[O-]	-4%	-1%	u	13µM*	8.5µM*	u
Cc1csc(NC(=O)CSc2nnc(-c3ccoc3C)o2)n1	3%	9%	u	11µM*	-3%	u
N/C(=N\OC(=O)c1ccccc1Br)c1cccc([N+](=O)[O-])c1	x	5.8µM*	2.2µM*	x	2.4µM*	1.3µM*
O=C(CCN1C(=O)S/C(=C/c2ccccc2)C1=O)Nc1ccc(C(=O)O)c(O)c1	x	8%	22%	x	2.4µM*	24%
CN1CCN(c2ncnc3c2cnn3-c2cccc(Cl)c2)CC1	x	x	x	x	13µM*	x
Cc1ccc2nc(CCc3ccc(N)cc3)[nH]c2c1	x	u	2.8µM*	x	15µM*	3.2µM*
COc1cc2c(cc1OC)C(COc1ccc3c(C)cc(=O)oc3c1)N(C(=O)Cc1ccc(F)cc1)CC2 (stereo not drawn)	x	x	x	-6%	-2%	x
Cc1ccc(C(=O)Nc2nnc(SCc3cc(=O)c4c(C)ccc(C)c4[nH]3)s2)cc1	x	x	x	x	-4%	x

From PubChem
